# Sampled rows, rich in hits. Any-hit rate of the full collection: about 10%.
# VDR inh – vitamin D3 receptor (human) inhibition; AID 504847; 400,000 tested, 0.93% active; Potency, µM, for inactives: max response, negative = inhibition, usual class: inhibitors; VDR-SRC2-3 peptide fluorescence polarization, 2 h; also: potency is read from the fitted curve at half-maximal effect
#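 Two reagent solutions held at 4 deg C in the dark were dispensed, compounds pinned at 23 nl, and the mixture incubated 2 h at room temperature. Read-out: fluorescence polarization of VDR–SRC2-3 peptide binding.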
# PLK1 PBD inh – inhibitors of human PLK1 polo-box domain binding; Potency, µM, without a hit: max response, negative = inhibition, most hits filed as inhibitors; P53350; Plk1 PBD binding of FITC phosphopeptide, fluorescence polarization; 360,000 tested, 2.8% active; AID 720504; also: potency is read from the fitted curve at half-maximal effect; series mostly up to about 57 µM; nearly all actives have a fitted effect of over 65% in size
# Mm-Cpn inhibitor – blocks the Methanococcus maripaludis chaperonin Mm-Cpn. purified Mm-Cpn ATPase, ADP Transcreener TR-FRET. Potency, µM (titrated, usually from 76.9 µM), for inactives: at the top dose activity, negative = inhibition, actives largely listed as inhibitors. 330,000 tested, 0.031% active. AID 504842; also: potency is read from the fitted curve at half-maximal effect; nearly all actives have a fitted effect of over 80% in size
#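 Reaction buffer contained 30 mM Tris pH 7.4, 100 mM KCl, 5 mM MgCl2 and 1 mM DTT. Mm-CPN (25 nM final) hydrolysed 10 uM ATP over 30 min at 37°C; ADP was read by HTRF.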
# CCT chaperon mod – cytosolic chaperonin activity modulation. 360,000 tested, 0.3% active. activity change, % (concentration not given with the values), hits read low. purified chaperonin ATPase assay, HTRF ADP detection, 30 min; in the data active = activity change below about -30%
#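 Nucleotide hydrolysis assay: TRiC at 20–40 nM final (set by batch activity) with 10 uM ATP, 30 min at 37 °C, in presence of 76 uM compound. Detection by competitive ADP HTRF, 30 min ambient.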
# G9a block – blocks human histone lysine methyltransferase G9a; Q96KQ7; G9a H3K9 monomethylation, AlphaScreen, 2 h; Potency, µM (series often up to 102 µM), without a hit: at the top dose activity, negative = inhibition, actives largely listed as inhibitors; 350,000 tested, 8.8% active; AID 504332; also: potency is read from the fitted curve at half-maximal effect; nearly all actives have a fitted effect of over 75% in size
#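 Methyltransferase reactions run at room temperature for 2 h (20 nM enzyme, 500 nM biotin-H3K9 peptide, 20 uM SAM) after a 15 min compound preincubation; product detected by AlphaScreen beads and anti-H3K9me1 antibody.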
# Sfp PPTase inh – blocks B. subtilis Sfp PPTase activity | Potency, µM, for the others: largest response in the series, negative = inhibition, hits mostly inhibitors | Biochemical Sfp PPTase activity, qHTS | Q9F4F7 | 310,000 tested, 3.5% active;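 also: the enzyme is Sfp with the accession as filed and its product quenches rhodamine fluorescence; potency is read from the fitted curve at half-maximal effect; 0% = enzyme reaction without inhibitor and -100% = no enzyme wells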
#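 Reaction rates are the 30-min fluorescence difference (ex 525, em 598 nm) in wells containing 15 nM Sfp, 5 uM rhodamine-CoA and 12.5 uM BHQ-2-YbbR at pH 7.6 with 10 mM MgCl2.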
# Starred values were filed as active, the others as inactive; ? = inconclusive; / = not tested or not shown; [ ] = dose if it differs, or a comment. Unless noted, calls follow the shape of the dose curve; as a rule, active = well fitted curve in the direction sought with a large enough effect; inconclusive = small, poorly fitted or top-dose-only effect, or another doubt; inactive = no such curve, though single readings can be large; an effect the other way counts as inactive or inconclusive. Unless noted, % is scaled to controls: 0 for no effect and ±100 for the full control effect.
SMILES,VDR inh,PLK1 PBD inh,Mm-Cpn inhibitor,CCT chaperon mod,G9a block,Sfp PPTase inh
CCOC(=O)c1c(C)[nH]c(C(=O)CN2C(=O)NC3(CCCC3)C2=O)c1C,6%,-1%,-6%,-2,/,-3%
O=C(Nc1ccccc1)c1nc[nH]c1C(=O)O,0%,/,/,/,0.79µM*,/
COc1ccc(NC(=O)CSc2n[nH]c(N)n2)c([N+](=O)[O-])c1,-6%,0%,0%,-1,24%[2.33 µM],5%
N=c1nc(SCCC(=O)O)ss1,-11%,-22%,0%,-2,11µM*,?
CCOc1ccc(N=c2scc(-c3ccccc3)n2CCO)cc1,0%,-6%,-1%,-2,16µM*,6%
Cc1ccc(CN2COc3c(Cl)cc4c(-c5ccccc5)cc(=O)oc4c3C2)cc1,16%,/,/,/,4%[59 µM],/
N#Cc1nc(N2CCCC2)nc(N(c2ccccc2)c2ccccc2)n1,-13%,/,/,/,/,/
O=C(O)c1ccc(/C=N\Nc2ccc(S(=O)(=O)N3CCOCC3)cc2[N+](=O)[O-])cc1,-14%,0%,1%,-1,50µM*,4%
Cc1c(C(=O)N(C)C)sc2c1c(=O)n(-c1ccc(Cl)c(Cl)c1)c(=O)n2CC(=O)Nc1ccc(Br)cc1F,11%,/,/,/,-1%[59 µM],/
COCCCNC(=O)C1CCN(c2nc3ccc(Cl)cc3[nH]2)CC1,3%,/,/,/,7%[59 µM],/
COc1cccc(NC(=O)Cn2c(=O)n(Cc3ccccc3)c(=O)c3c2c2cc(C)ccc2n3C)c1,5%,/,/,/,-3%[59 µM],/
CN(C)S(=O)(=O)c1ccc(-c2csc(N/N=C/c3ccc(O)cc3)n2)cc1,8%,-6%,0%,-2,22µM*,50µM*
Cc1cc(O)ccc1Nc1nc2ccccc2nc1Nc1ccc(O)cc1C,-6%,?,0%,0,4.5µM*,56µM*
Nc1nc(NCc2c(F)cccc2Cl)nn1-c1ccccc1,-13%,27µM*,0%,-2,-13%[59 µM],1%
Cc1ccc(OCC(=O)c2cc(C)n(-c3cc(C)on3)c2C)c([N+](=O)[O-])n1,-11%,-15%,-2%,2,50µM*,/
COC(=O)C1(C)NC(c2ccco2)C2C(=O)N(c3ccc(C)cc3)C(=O)C21 (configuration not stated),-7%,-3%,-2%,1,-14%[59 µM],14%
O=C1NC(=O)c2cc3ccccc3cc21,9%,-18%,-2%,3,?,/
COc1ccc(N2CCN(CCCNC(=O)c3cc4sccc4n3C)CC2)cc1,-1%,-1%,0%,-1,14µM*,10%
Nn1c(SCc2cn3ccccc3n2)nnc1-c1ccncc1,1%,-12%,0%,-10,-1%,6%
Cc1[nH][nH]c(=O)c1C(c1c(C)[nH][nH]c1=O)c1cn(Cc2ccc(Cl)c(Cl)c2)c2ccccc12,?,?,-2%,-2,8.9µM*,-13%

# Screens from PubChem BioAssay.
